Laboratory results as given in PubChem BioAssay AID1159580 (chemical genetic matrix, 2015).
Hit rate of the full screen: of about 5,500 compounds, about 2,000 (36%) were called active. Not shown: some 18% with an inconclusive outcome. No stated cut-off is given here; in the data, active means normalized growth mostly below about 0.91 (no sharp cut-off); inconclusive means no clear call, values can overlap the other calls; inactive means mostly above about 0.92. Some of the results follow.

Assay: chemical genetic growth profiling, strain panel (AID 1159580);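 further: tested at 20 µM; growth read once vehicle control cultures reached saturation at 30 °C; 1 = growth at the plate median or of vehicle wells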
Conditions: S. cerevisiae deletion strains, growth OD

Measured: normalized growth

COc1cc(CC(C)N)c(OC)cc1I (stereo not drawn)
inactive: locus YAL040C, strain CLN3, stronger effect = lower value 0.975 | locus YCL061C, strain MRC1 (second series), stronger effect = lower value 1 | locus YDR363W, strain ESC2, stronger effect = lower value 1.04 | locus YER002W, strain NOP16, stronger effect = lower value 1.03 | locus YJR075W, strain HOC1, stronger effect = lower value 1.01 | locus YMR307W, strain GAS1, stronger effect = lower value 0.996 | locus YNL175C, strain NOP13, stronger effect = lower value 0.995 | locus YNL197C, strain WHI3, stronger effect = lower value 1.02 | locus YNL224C, strain SQS1, stronger effect = lower value 0.997 | locus YNL322C, strain KRE1, stronger effect = lower value 1 | locus YOR083W, strain WHI5 (second series), stronger effect = lower value 0.984 | locus YPL055C, strain LGE1, stronger effect = lower value 1.03 | locus YPL241C, strain CIN2, stronger effect = lower value 0.991
